Laboratory results as given in PubChem BioAssay AID745 (Emory University Molecular Libraries Screening Center, 2007).
Hit rate of the full screen: of about 33,000 compounds, about 40 (0.1%) were called active. No stated cut-off is given here; in the data, active means z-score below about -3; inactive means the rest. This excerpt belongs to a sample that is enriched for actives.

test: inhibitors of measles virus growth in cells, primary screen, measles RdRp inhibitor project, cell-based, single point, HTS (AID 745); conditions: infected Vero cells, GFP fluorescence, 64 h; hits give low values

z-score, inactive:
COc1cccc(C(=O)Nc2ccc3nc(N4CCCCC4)cc(C)c3c2)c1 -0.1
O=C(NCCN1CCOCC1)c1cc(Sc2cccc(Cl)c2)nc2ccccc12 0.36
Cc1ccc(C2NC(=O)c3c(sc4c3CCCC4)N2)c(O)c1 (stereo unspecified) -1.13
COc1ccc2c(c1)c(C(=O)CNc1nc(C)c(C)s1)c(C)n2C -1
COc1ccc(OC)c(C=Nc2oc(-c3ccccc3)c(-c3ccccc3)c2C#N)c1 -1
CCCn1c2ccccc2c2n[nH]c(=S)nc21 -0.86
CC(C)c1ccccc1NC(=O)c1ccccc1 0.08
Cc1ccc(S(=O)(=O)C2(C(=O)N(C)Cc3ccccc3)CC2)cc1 0.74
NS(=O)(=O)c1ccc(CCNC(=O)c2ccc3c(=O)n(Cc4ccco4)c(=S)[nH]c3c2)cc1 0.48
CCOc1ccccc1NC(=O)c1sc2ncnc(N3CCCCC3C)c2c1C (stereo unspecified) 1.12
COc1ccc(-n2cnc3cc(C(=O)NC4CCCC4)ccc32)cc1 -0.86
Cc1noc(NS(=O)(=O)c2ccc(NC(=O)c3cccc(Br)c3)cc2)c1C 0.43
Cc1cc(C)cc(-n2nc3c(c2NC(=O)CCCCl)CSC3)c1 -0.91
CCC(NS(=O)(=O)c1ccc(Oc2ccc([N+](=O)[O-])cc2)cc1)C12CC3CC(CC(C3)C1)C2 (stereo unspecified) -1.36
CC(=O)NC1=NN(C(C)=O)C(c2ccc3c(c2)OCO3)S1 (stereo unspecified) -0.09
O=C(Nc1ccc(Cl)cn1)c1ccc(-c2ccc(Cl)cc2)o1 -0.31
O=C(CN1CCN(Cc2cccc(Cl)c2)C1=O)NC1CCCCCCC1 0.45
O=C1CCCN1CCCn1c(=S)[nH]c2ccccc2c1=O -0.96
CC1(C)CC(=O)C2=C(C1)OC1=C(C(=O)CC(C)(C)C1)C2c1ccccc1C(=O)O 0.12
CCCC12CN3CC(C)(CN(C1)C3c1ccccc1Cl)C2=O (stereo unspecified) -0.48
CC(=O)c1cccc(NC(=O)c2ccccc2C(=O)O)c1 -0.2
CCCc1n(CC(O)COc2cccc(Cl)c2)c2ccccc2[n+]1C (stereo unspecified) 0.55
O=C(O)c1ccc2c(c1)C(=O)N(c1cccc(Oc3ccc4c(c3)C(=O)N(c3ccccc3)C4=O)c1)C2=O -2.01
O=C(N1CCCc2ccccc21)C12CC3CC(CC(C3)C1)C2 -0.74
Nc1nnc2c(n1)-c1ccccc1C2=O 0.84
Cc1ccc(S(=O)(=O)N2N=C(c3ccccc3)CC2c2ccccc2Cl)cc1 (stereo unspecified) 0.52
